Test results published in PubChem BioAssay AID1347417 (National Center for Advancing Translational Sciences (NCATS), 2020).
The whole screen tested about 120,000 compounds, of which about 5,300 (4.4%) were called active. Roughly 22% stayed inconclusive and do not appear here. What follows is part of a selection rich in actives, with near analogues and random picks from the rest. A number with no mark means an inactive call. The call rests on the fitted dose curve; in most records, active means well fitted inhibition curve with a large enough effect; inconclusive means small, poorly fitted or top-dose-only effect; inactive means no such curve, though single readings can be large or run the other way.

Assay: qHTS Primary assay for Inhibitors of Plasmodium falciparum Dd2 growth in vitro; further: nearly all actives have a fitted effect of over 65% in size;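 on activity, negative = inhibition: plate controls were DMSO vehicle for no effect and reference drug for full effect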
Details: P. falciparum Dd2 growth, SYBR Green, 72 h; series mostly up to 28.9 µM; activity, negative = inhibition: at the top concentration
From the text: Malaria, a parasitic disease spread to humans through the bite of a Plasmodium infected Anopheles mosquito, continues to be a global health burden affecting millions of people, with an estimated 228 million cases and 405,000 deaths in 2018. Concerns about safety and limitations of current antimalarial treatments strongly emphasize the need to develop new therapeutic options. The scarce number of chemotypes and validated drug targets with efficacy against the liver stage, have hindered development of new antimalarials. To address this, a chemoprophylactic drug discovery effort was conducted through a combined phenotypic high-throughput asexual blood stage and liver stage screen, providing a robust foundation to identify liver-stage active lead chemotypes. Compounds were initially screened against Plasmodium falciparum Dd2 strain parasites using a in vitro SYBRGreen-1 based 72 hr proliferation assay to identify novel chemotypes to advance to liver stage assays. NIH/NCATS Early Translation Branch Assay Submitter (PI): Anton Simeonov Ph.D.
Malaria-vivax Assay Protocol: PROTOCOL TABLE (as described by Inglese et al., 2007) SEQUENCE No. (e.g., 1, 2, 3, etc.); […] (e.g., Cells, Incubation, Reagent, etc.); VALUE; DESCRIPTION SEQUENCE, Parameter, Description 1; Reagent; 3 uL complete malaria growth medium, 1536 TC treated Black clear bottom plate 2; Controls; 23 nL positive control artesunate (300 nM final) to column 1; Neutral control DMSO to columns 2-4 3; Compound; 23 nL of compounds in dose response concentration (29 uM to 0.5 nM final) 4; Reagent; 5 uL malaria infected red blood cells (2.5% hematocrit final, 0.3% parasitemia 5; Time; 72 hours at 37C (5% O2, 5% CO2, 90% N2; 95% Rh) 6; Reagent; 2 uL lysis buffer/SYBRGreen-1, 25 sec shake immediately following dispense 7; Time; ~16 hours at 37C (5% O2, 5% CO2, 90% N2; 95% Rh) 8; Detector; EnVision (PerkinElmer) bottom read at 485/14nm excitation and 535/25 nm emission NOTES (numbers refer to sequence above): 1; Complete Malaria Growth Media: 1X RPMI-1640 w/L-glutamine, 5.5g/L Albumax II, 367 uM Hypoxanthine, 25 mM HEPES, 0.25% Sodium Bicarbonate, 35 uM Gentamicin sulfate 2; Controls were added using the Kalypsis Pintool (Wako USA) equipped with 1536 pinhead 3; Compounds were added in a 7-point, titration with a high final concentration of 29 uM by Pintool from seven inter-plate titrations of library plates and two DMSO control plates at the beginning and end (see Yasgar et al., 2008). 4; Red blood cells infected with Plasmodium falciparum Dd2 parasites were used. 6; Lysis buffer: 20 mM Tris-HCl, 10 mM EDTA, 0.16% Saponin, 1.6% Triton-X, 10X SYBR Green. REFERENCE: Inglese J, Shamu CE, Guy RK. 2007. Reporting data from high-throughput screening of small-molecule libraries. Nat Chem Biol. doi:10.1038/nchembio0807-438 Yasgar A, Shinn P, Jadhav A, Auld D, Michael S, Zheng W, Austin CP, Inglese J, Simeonov A. 2008. Compound Management for Quantitative High-Throughput Screening. J Lab Autom 13:79-89. doi:10.1016/j.jala.2007.12.004
Potency means the concentration at half of the fitted maximal effect.

Compound	activity, negative = inhibition	Potency	outcome
c1cncc(-c2cnc([C@@H]3COCCN3Cc3cnc4ccccc4c3)[nH]2)c1	-25.9% [at 44.1 µM]		
CC1=C(c2ccc(Cl)cc2)S(=O)(=O)N=C1N1CCN(c2cc(C)ccc2C)CC1			inactive
O=C(c1cc(F)ccc1F)N1CCC2(CC1)CC(N(Cc1ccccc1)C1CC1)CCO2 (centres undefined)	-7.48%		
NC(=O)[C@H](CCC(=O)O)NC(=O)[C@@]1(O)C[C@@H](O)[C@H](O)[C@@H](NS(=O)(=O)c2cccc(C(F)(F)F)c2)C1	5.33%		
CC(=O)Nc1cccc(NC(=O)C2CC(=O)N(c3n[nH]c4ccccc34)C2)c1 (centres undefined)	-10.6%		
Cc1nn(CC(=O)O)c(=O)c2nc(C(C)C)sc12			inactive
COCc1cc(C[C@@H]2CC[C@H](O)[C@@H](CN(CC3CCCCC3)CC3CCCCC3)O2)no1		3.16 µM (active)	
Cc1cc(N2CCCC(Cn3cc(Cc4ccccc4)nn3)C2)nc(N)n1 (centres undefined)		12.6 µM (active)	
CC(=O)N1CCN(Cc2cc(F)ccc2Cl)CC(O)C1 (centres undefined)	19.5%		
CC(=O)N1CCCC(c2nn(-c3ccccc3)c(=O)[nH]2)C1 (centres undefined)	16.5% [at 44.1 µM]		
Cc1noc([C@@H]2CN(S(=O)(=O)c3ccc4c(c3)CCC4)C[C@H]2C(N)=O)n1	4.51%		
CCCS(=O)(=O)N1CC[C@H]2C(=O)NCCCCCCN(Cc3ccncc3)[C@@H]2C1	23%		
O=C1Nc2ccccc2CC12CCN2Cc1cncs1 (centres undefined)	-13% [at 44.1 µM]		
CN1Cc2c(cc(N3CCOCC3)nc2-c2cccc(F)c2)C1=O			inactive [at 44.1 µM]
CC(=O)c1ccc(NC(=O)c2nc3nc(C)cc(C(F)F)n3n2)cc1	4.1%		
O=C(Nc1cccnc1)N[C@@H]1C[C@H](CO)[C@@H](O)[C@H]1O	15.7% [at 44.1 µM]		
Cn1nc2n(c1=O)CCN(C(=O)C1CC=CCC1)CC2 (centres undefined)	12.7%		
COc1ccccc1-c1ccc(C(=O)O)cc1			inactive [at 44.1 µM]
Fc1ccc(CN2CC[C@H](c3nnc(-c4ccccc4F)o3)C2)cc1			inactive [at 44.1 µM]
CS(=O)(=O)Cc1ccc(-c2cccc(OCc3ccccc3F)c2)nc1	15.8%		
Cc1nn2c(c1-c1ccccc1-c1ccccc1)N(CC1CC1)CCC2		0.316 µM (active)	
COc1ccc2[nH]c3c(c2c1)CCN(C)C31CCN(C(=O)c2ccoc2)CC1			inactive
Fc1ccc(-c2cc(NC3CCCC3)nc3[nH]ccc23)nc1	-12%		
CN(C)c1cccc(C(=O)Nc2nc3ccc(S(=O)(=O)NC(C)(C)C)cc3s2)c1		11.2 µM (active)	
CNC(=O)[C@@H]1CN(C(=O)Cc2cccnc2)C[C@H]1COC	22.4%		

Compound	activity, negative = inhibition	Potency	outcome
COc1ccccc1C(=O)N1CCC(n2cnnc2C2CC2)CC1			inactive
COc1ccccc1N1CCN(CCCNC(=O)c2cnn(-c3ccccc3Cl)c2C2CCN(C(=O)OC(C)(C)C)CC2)CC1		1.41 µM (active)	
Cn1nc2c(c1NC(=O)Cn1nc3c(cc1=O)CCCC3)CSC2	-25.3%		
COc1cccc(C2Cn3nnc(-c4nc(-c5ccccc5F)no4)c3CO2)c1 (centres undefined)			inactive
CSc1nccc(N2CCC(c3nccn3Cc3cccnc3)CC2)n1	-28.9%		
COc1ccccc1N1CCN(c2ncnc3onc(-c4ccc(F)cc4)c23)CC1	-11.9%		
COc1ccc(C(=O)N2CCCC3(C2)C(=NC2CCCC2)NC(=O)N3c2cc(F)cc(F)c2)cc1 (centres undefined)	-18.2%		
CCOCCN1C(=O)COC[C@@H]1[C@H](O)c1ccc(NC(=O)c2cnccn2)cc1	-2.42% [at 44.1 µM]		
CO[C@H]1C(=O)N(C2CCN(C(=O)c3ccncc3)CC2)[C@H]1c1ccncc1	16.9%		
COC(=O)CNC(=O)N1CCOC(c2ccc(Cl)c(Cl)c2)C1 (centres undefined)	-7.83%		
CCN(CCCNC(=O)c1nnn2cc(-c3ccccc3)[nH]c(=O)c12)c1ccccc1		8.91 µM (active)	
CCOC(=O)c1c(C)oc2nc(C)nc(N(CC(C)C)CC(C)C)c12		10 µM (active)	
COC(=O)c1ccccc1NC(=O)c1ccc(COc2ccccc2Cl)o1	29.8%		
COc1ccc(CCNc2nc(-c3ccc(F)cc3)cc(C(F)(F)F)n2)cc1OC	-11.5%		
Cc1occc1C(=O)NC1CCc2nn(CC3CC3)c(=O)n2CC1 (centres undefined)	50.4%		
COc1cccc(-c2cc(C(=O)N3CCC(c4nn(C)c(=O)n4C(C)C)CC3)[nH]n2)c1			inactive
Cc1ccc([C@@H]2CN(C(=O)c3ccco3)[C@@H]3C4CCN(CC4)[C@@H]32)cc1	-27.6%		
O=C(CCc1ccccc1)NCCn1cccc1-c1nc(-c2ccc3c(c2)OCO3)no1		7.08 µM (active)	
Cc1nc(N2CCOCC2)c2c(C(=O)NCc3cccc(Cl)c3)c(C)oc2n1	29.7%		
CC(C)c1ccc(N2C(=O)N[C@@H]3CCN(C(=O)c4ccc(C(C)(C)C)cc4)[C@@H]3C2=O)cc1	-1.05% [at 44.1 µM]		
COc1ccc(-c2cc(-c3cnc4[nH]ccc4c3)cn3cncc23)cn1		4.47 µM (active)	
COc1ccccc1C(=O)Nc1ccc2c(c1)CN(Cc1ccccc1)C(=O)C(C)O2 (centres undefined)			inactive
Cc1c(NS(=O)(=O)c2ccc(Cl)cc2)c(=O)n(-c2ccccc2)n1C	39.5%		
O=C(N1CCCCCC1CN1CCOCC1)C1(c2ccccc2)CC1 (centres undefined)		10 µM (active)	
